Unmarked numbers belong to inactive results. Activity calls are given as the source filed them. The call rests on the fitted dose curve; in most records, active means well fitted activation curve with a large enough effect; inconclusive means small, poorly fitted or top-dose-only effect; inactive means no such curve, though single readings can be large or run the other way.
assay: Confirmatory qHTS for Identification of Small Molecule Activators of Huntingtin-Antisense Promoter Activity; conditions: HEK293 HTT-AS promoter firefly luciferase reporter, 24 h; series mostly up to 57.5 µM; activity change, positive = activation: at the top concentration
Method in brief: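 2,500 luciferase reporter HEK293 cells/well; 24 h culture; cpds up to 57.5 uM final, PTC124 50 uM ctrl; 24 h, 37C; Dual-Glo FLuc reagent, 10 min RT; lum. Norm.: vehicle 0%, zero RLU -100%.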
Potency means the concentration at half of the fitted maximal effect.

| SMILES | activity change, positive = activation | Potency |
| --- | --- | --- |
| CCCOc1cccc(NC(=O)c2c(-c3ccccc3Cl)noc2C)c1 | -24.2% |  |
| COc1ccc(S(=O)(=O)N(CCc2ccccc2)CC(=O)Nc2cc(C)cc(C)c2)cc1OC | -24.1% |  |
| CCCCOC(=O)c1ccc(NC(=O)c2sc3nc(C)cc(C)c3c2N)cc1 | -52.3% |  |
| COCCn1c2c([n+](Cc3cnccn3)c1C)C(=O)c1ccccc1C2=O | -94% |  |
| O=C(Nc1ccc(Cl)c(Cl)c1)N(Cc1c[nH]c2ccccc12)C1CCCCC1 |  | 2.39 µM (active) |
| COc1ccc(-n2ccnc2SCC(=O)Nc2cccc(OC)c2)cc1 | -49% |  |
| Cc1ccccc1Cn1c(=O)n(Cc2ccco2)c(=O)c2oc3ccccc3c21 | -7.53% |  |

Source: PubChem BioAssay AID1508622 (National Center for Advancing Translational Sciences (NCATS), 2021)
